# Sampled rows, rich in hits. Any-hit rate of the full collection: about 1.5%.
# TrxR1 substrate = is turned over as a substrate by rat TrxR1. actives 0.01% (n = 390,000). Potency, µM (doses to about 114 µM), for inactives: at the highest dose activity change, negative = substrate turnover. O89049. AID 588456. purified TrxR1 substrate turnover, NADPH consumption readout; further: potency means the concentration at half of the fitted maximal effect; nearly all actives have a fitted effect of over 50% in size
#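 Rat TrxR1, dispensed at 90 nM, was prereduced with 400 uM NADPH (final) for 5 min at ~22 deg C, then incubated with compound 15 min before 400 uM selenite. A first-read NADPH fluorescence drop versus no-compound background flagged substrates.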
# FBPA coupling cs = coupling enzyme interference in Giardia aldolase counter-screen; activity change, negative = inhibition, % at 58.2 µM, hits read low; coupling enzyme system counterscreen, AmpLite Red fluorescence; actives 0.67% (n = 290,000); in the data active means activity change below about -30%
#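 Counterscreen of the coupled detection system alone, without aldolase: glyceraldehyde-3-phosphate coupling enzymes plus AmpLite Red readout. Compounds at 57.5 uM final, 10 min RT preincubation, 20 min RT reaction, fluorescence 525/598 nm.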
# GALK inhibitor = galactokinase (human) inhibition; P51570; Purified GALK, Kinase-Glo residual ATP luminescence; Potency, µM (titrated, usually from 57.5 µM), for the others: at the highest dose activity change, negative = inhibition, actives largely listed as inhibitors; actives 0.007% (n = 270,000); AID 1868; further: potency means the concentration at half of the fitted maximal effect
# Target sequence (P51570 whole entry, looked up): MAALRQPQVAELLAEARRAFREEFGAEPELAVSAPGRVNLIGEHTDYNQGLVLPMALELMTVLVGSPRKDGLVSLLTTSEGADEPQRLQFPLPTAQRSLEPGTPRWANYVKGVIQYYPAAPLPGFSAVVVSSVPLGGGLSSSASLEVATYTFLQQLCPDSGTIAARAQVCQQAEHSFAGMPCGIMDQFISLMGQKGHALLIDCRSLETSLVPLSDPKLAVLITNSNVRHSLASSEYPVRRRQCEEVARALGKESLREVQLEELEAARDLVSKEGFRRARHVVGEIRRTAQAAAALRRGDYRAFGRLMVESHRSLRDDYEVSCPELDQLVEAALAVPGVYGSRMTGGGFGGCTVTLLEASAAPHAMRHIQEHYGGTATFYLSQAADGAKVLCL
#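 Luminescence from leftover ATP (Ultra-Glo luciferase/luciferin) served as read-out after a 1 h room-temperature reaction of 5 nM GALK with 35 uM ATP and 100 uM galactose.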
# USP1 inh = inhibitors of human USP1/UAF1 deubiquitinase | O94782 | recombinant USP1/UAF1, Ub-Rhodamine cleavage fluorescence | Potency, µM (titrated, usually from 57.1 µM), inactives show top-dose activity change, negative = inhibition, usual class: inhibitors | actives 0.23% (n = 390,000); further: potency means the concentration at half of the fitted maximal effect; nearly all actives have a fitted effect of over 60% in size
#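 USP1/UAF1 complex at 1 nM was preincubated with compound for 15 min at room temperature, then Ub-Rho substrate (150nM final) was added. Fluorescence (480/540 nm) was read kinetically, 6 reads every 60 seconds.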
# rTrxR1 inhibitor = inhibitors of rat thioredoxin reductase 1. O89049. recombinant rTrxR1, NADPH fluorescence consumption, selenite substrate. Potency, µM (doses to about 114 µM), inactives show at the top dose activity change, negative = inhibition, most hits filed as inhibitors. actives 1% (n = 390,000). AID 588453; further: potency means the concentration at half of the fitted maximal effect; nearly all actives have a fitted effect of over 65% in size
#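 Rat TrxR1 (90 nM in the dispensed reagent) was pre-reduced with 400 uM NADPH for 5 min at room temperature, then incubated with compound for 15 min. After 400 uM selenite was added, NADPH fluorescence (Ex 340/Em 450 nm) was followed for 8 min.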
# Active calls of the source: *; ? = inconclusive; . = no result shown; [ ] = another dose, or the depositor's remark. Unless noted, the call rests on the fitted dose curve; in most records, active means well fitted curve in the direction sought with a large enough effect; inconclusive means small, poorly fitted or top-dose-only effect, or another doubt; inactive means no such curve, though single readings can be large; an effect the other way counts as inactive or inconclusive. On the % scale 0 is the no-effect control and ±100 the full control effect.
SMILES,TrxR1 substrate,FBPA coupling cs,GALK inhibitor,USP1 inh,rTrxR1 inhibitor
[O-][N+](=NC1C=Cc2ccccc21)C1C=Cc2ccccc21 (stereo not given),-4%,.,.,.,15%[0.0914 µM]
Cc1cc(C(=O)CCl)c(C)n1CCc1ccc(Cl)cc1,-3%,-6,-5%,-14%,7.9µM*
COc1cc2nc(-c3ccc(Br)o3)oc(=O)c2cc1OC,22%,-40*,0%,-3%,13%
Cc1cc(O)c(CN2CCN(c3ccc(F)cc3)CC2)c2oc(=O)cc(C)c12,739%,.,.,?,79µM*
CNCCN(C)c1nc(-c2cccs2)nc2ccccc12,-10%,.,.,.,-34%
COc1cccc(NC(=S)NC(=O)c2cncc(Br)c2)c1,-9%,.,.,-11%,?
S=C1Cc2ccccc2N1,?,0,?,28µM*,-65%[0.457 µM]
CCOC(=O)c1c(C)n(C(=O)c2ccco2)c(=O)n1C(=O)c1ccco1,-4%,1,3%,-15%,40µM*
COc1cc(NC(C)=O)c2ncccc2c1[N+](=O)[O-],-6%,-66*,3%,-15%,5%
Cc1cc(O)c(C(C[N+](=O)[O-])c2ccc(Cl)cc2)c(=O)o1 (stereo not given),-2%,7,-2%,-15%,-34%
Cc1ccc(-c2[nH]nc3c2C(c2cccnc2)C(C#N)=C(N)O3)cc1 (stereo not given),5%,-42*,3%,-7%,1%
Cc1cccc(OCC(=O)Nc2ccc(O)c(-c3nc4ccccc4o3)c2)c1,6%[0.0914 µM],.,.,.,15%
COc1ccc(C)cc1Nc1n[n+](-c2ccccc2)c(-c2ccc(N(C)C)cc2)s1,0%,0,.,-20%,8.9µM*
Oc1c(Br)cc(Br)cc1/C=N/c1nc2c(s1)CCCC2,-8%,.,.,-20%,-25%
O=[N+]([O-])c1cc2oc3c(c2c(C=NCc2ccccc2)c1O)CCCC3,5%[57.1 µM],-29,1%,-21%,-13%[57.1 µM]
COc1ccc(C(=O)c2c(C(F)(F)F)oc3c2C(=O)c2ccccc2C3=O)cc1,6%[57.1 µM],-43*,0%,?,34%[57.1 µM]
Cc1ccc(N=Cc2ccc[nH]2)c(O)c1,9%,-34*,2%,-17%,?
O=C(Nc1cccnc1)c1ccc2nc(-c3ccccc3)c(-c3ccccc3)nc2c1,-3%,-1,1%,-7%,10%
COc1ccc(C2/C=C\CN(Cc3ccccc3)C(C)C(=O)N2Cc2ccc(F)cc2)cc1 (stereo not given),-1%,0,.,.,13%
O=C(O)CCN1C(=O)/C(=C/c2ccc(-c3nc4ccccc4s3)o2)SC1=S,-24%,-2,2%,7.1µM*,?
O=C(CCl)Nc1cccc2ncccc12,-4%,-4,1%,-8%,50µM*
CCN(CC)CCN(C(=O)CCS(=O)(=O)c1ccccc1)c1nc2cc(OC)c(OC)cc2s1,-3%,1,-1%,-6%,11µM*
COc1ccc2c(c1)Cc1sc(NC(=O)c3cccc(C)c3)nc1-2,0%,.,.,35µM*,-8%
CC(C)(C)OC(=O)NCCc1nnc(S(=O)(=O)Cc2ccc(Cl)cc2Cl)o1,11%[57.1 µM],4,7%,-16%,0.4µM*
CC(=O)c1cccc(OCc2cc(C(=O)N(C)C(C)c3ccccn3)no2)c1 (stereo not given),4%,0,6%,-3%,50µM*
SMILES,TrxR1 substrate,FBPA coupling cs,GALK inhibitor,USP1 inh,rTrxR1 inhibitor
CN(C)c1ccc(C=c2c3cc(O)ccc3n3c2cc(-c2ccccc2)[n+]3C)cc1,20%[11.4 µM],.,.,28µM*,31%[11.4 µM]
O=C(NC(=S)Nc1cccc(S(=O)(=O)NC2=NCCC2)c1)c1cc(-c2ccco2)nc2ccccc12,28%,0,.,-2%,25µM*
N#CC1(C#N)C(C(N)=O)C1c1ccccc1 (stereo not given),-8%,1,0%,-13%,-29%
O=C(N/C(=C\c1ccco1)C(=O)N1CCCC1CO)c1ccccc1 (stereo not given),-15%,2,6%,-13%,40µM*
CCOC(=O)c1cccc(NC(=O)CCS(=O)(=O)c2cccs2)c1,-4%,-1,-2%,-12%,22µM*
CCCCN(C(=O)NC(=O)C1=C(N2CCOCC2)/C(=C/c2ccccc2)CC1)S(C)(=O)=O,112%,3,1%,0%,14µM*
CCOC(=O)c1ccc([N+](=O)[O-])c(CS(=O)(=O)c2ccc(Cl)cc2)c1,-4%,-1,0%,-2%,-3%
Cc1cccnc1NC(=S)NC(=O)c1cncc(Br)c1,10%,1,6%,-10%,32µM*
COC(=O)[C@@H]1[C@H]2SC(C)(C)[C@H](C(=O)OC)N2C(=O)N1Cc1cc2ccccc2n1S(=O)(=O)c1ccccc1,-8%,.,.,.,12%
O=C(N/N=C/c1ccc(-c2ccccc2[N+](=O)[O-])o1)c1cccnc1,-14%,-12,-2%,?,50µM*
CC(C)(C)n1ncc2c(=O)n(Cc3ccc(F)cc3Cl)cnc21,1%,.,.,.,2%
O=C(NC(Nc1nc2ccc([N+](=O)[O-])cc2s1)(C(F)(F)F)C(F)(F)F)c1ccccc1Cl,-17%,4,-3%,-27%,-19%
Nc1cccc2cnccc12,4%,-38*,-2%,-24%,3%
CN(C)CCCNc1nccc(N2CCN(C)CC2)n1,-2%,.,.,.,-6%
COc1ccc2[nH]c(C(O)C(O)c3nc4c(OC)c(OC)ccc4[nH]3)nc2c1OC (stereo not given),7%,.,.,.,21%
CCOC(=O)c1c(C)[nH]c(C)c1C(=O)COC(=O)/C=C/c1ccc(OC)cc1,-10%,.,.,-15%,0%
CCOC(=O)C1=C(O)/C(=C\c2ccc(CNS(=O)(=O)c3ccc(Br)cc3)o2)N=C1C,0%,-4,0%,-19%,14µM*
O=C(NC(=S)Nc1cccc([N+](=O)[O-])c1)c1ccco1,-1%[57.1 µM],-1,3%,-3%,-11%[57.1 µM]
COc1ccc(C(=O)N/N=C/c2sc(=O)n(Cc3cccc(C(=O)O)c3)c2Cl)cc1,-16%,-1,.,-4%,79µM*
Cc1ccccc1NC(=O)c1ccccc1OCC(=O)Nc1ccc(Br)cc1,-8%,.,.,.,-24%
Cc1cc(Br)ccc1NC(=O)COC(=O)c1ccccc1OCC(N)=O,5%,.,.,.,11%
O=C(O)c1cccc(Cn2c(Cl)c(/C=N/NC(=O)c3ccccc3O)sc2=O)c1,-12%,11,-5%,-16%,-16%
CCOc1ccc2nc3cc(N=Nc4ccc(N)nc4N)ccc3c(N)c2c1,3%[57.1 µM],.,.,16µM*,-6%[11.4 µM]
CCCCn1c(-c2ccsc2)nc2c1c(=O)[nH]c(=O)n2CCC,13%,-31*,-3%,-14%,-11%
CCn1c(SC(C)C(=O)NCc2ccco2)nnc1-c1ccccc1 (stereo not given),6%,.,.,.,-23%
C=CCn1c(O)c(CN2CCN(Cc3ccccc3)CC2)c(C)c(C#N)c1=O,-1%,-42*,0%,-19%,-27%

# Source: PubChem
